According to PubChem BioAssay:
Calls of active or inactive are those of the source. Unless noted, no rule for the calls is given here.

Columns and labels:
[1] = blood-stage malaria parasite viability loss – strain 3D7, DAPI fluorescence, 100 nL, primary screen (AID 1184);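 also: parasites grown inside human red blood cells in medium with human serum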; conditions: P. falciparum 3D7 growth, 3 d, higher = more signal
[2] = molecular target: Homeobox protein Hox-A13 (Mus musculus) (UniProt Q62424); assay: disruptors of Hoxa13 oligonucleotide interaction – biochemical, fluorescence polarization, labeled oligonucleotide, primary screen (AID 1185); conditions: Hoxa13:DNA binding, 15 min, higher = more signal, called active from +8 up or from −8 down
[3] = blockers of DNA damage checkpoint Chk1 activation – imaging, HeLa, hydroxyurea, phospho-Chk1 antibody, percent positive cells, primary screen (AID 1186); conditions: hydroxyurea-induced phospho-Chk1 immunofluorescence imaging, higher = more signal
[4] = blockers of DNA damage checkpoint Chk1 activation – imaging, HeLa, hydroxyurea, phospho-Chk1 nuclear intensity, primary screen (AID 1187); conditions: hydroxyurea-induced phospho-Chk1 immunofluorescence imaging, higher = more signal; also: test concentration not given here

Chain of Homeobox protein Hox-A13 (Mus musculus) (Q62424 whole entry, looked up): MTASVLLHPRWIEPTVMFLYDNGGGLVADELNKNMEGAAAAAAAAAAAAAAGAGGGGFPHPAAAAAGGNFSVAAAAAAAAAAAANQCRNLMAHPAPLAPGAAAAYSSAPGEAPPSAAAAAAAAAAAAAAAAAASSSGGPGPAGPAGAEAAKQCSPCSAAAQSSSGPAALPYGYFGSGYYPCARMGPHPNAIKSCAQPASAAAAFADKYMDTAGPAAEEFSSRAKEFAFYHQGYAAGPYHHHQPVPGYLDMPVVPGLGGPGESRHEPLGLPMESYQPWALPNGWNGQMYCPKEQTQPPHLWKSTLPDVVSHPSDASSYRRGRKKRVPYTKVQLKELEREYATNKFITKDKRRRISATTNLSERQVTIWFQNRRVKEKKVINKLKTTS

| Compound | z-score [1] | z-score [2] | z-score [3] | z-score [4] |
| --- | --- | --- | --- | --- |
| C=C(C(=O)CC[C@H](OC(C)=O)c1ccc(CO)o1)C(C)C | -2.1 | -2.79 (inactive) | -0.17 (inactive) | -0.428 (inactive) |
| [N-]=[N+]=Nc1ccccc1[C@H]1OC(c2ccc(OCCCO)cc2)=N[C@@]1(Cc1ccccc1)C(N)=O | -1.96 | -3.95 (inactive) | -0.313 (inactive) | -0.179 (inactive) |
| CC(C)C[C@@H]1NC(=O)[C@@]23C(=O)N[C@@H](Cc4ccccc4)C2[C@H](C)[C@@]2(C)O[C@H]2C3/C=C/CC/C=C/CNC(=O)[C@@H](C)NC1=O (stereo partly specified) | -2.13 | -4.78 (inactive) | -0.0396 (inactive) | 0.292 (inactive) |
| C=CC[C@]1(C(=O)N2CCCCC2)COC(c2ccc(OCCCO)cc2)=N1 | -2.13 | -4.15 (inactive) | -0.8 (inactive) | -1.06 (inactive) |
| COC(=O)C1=CC(CCCO)=CC(C2CC2)N(Cc2cc3c(cc2Br)OCO3)C=C1C(=O)OC (stereo unspecified) | -0.963 | -4.63 (inactive) | -0.203 (inactive) | -0.201 (inactive) |
| O=C(NC1CC1)[C@@H]1c2ccccc2C(=O)N(Cc2ccccc2C(F)(F)F)[C@H]1c1ccc(CO)cc1 | -0.358 | -1.7 (inactive) | -0.14 (inactive) | 0.177 (inactive) |
| COc1ccc([Si](C)(C)[C@H]2[C@H](CC(=O)N(CCO)Cc3ccccc3)O[C@@]3(C(=O)N(Cc4cccc(N5C(=O)COc6ccccc65)c4)c4ccccc43)[C@@H]2C)cc1 | -2.28 | -1.15 (inactive) | -0.567 (inactive) | 0.722 (inactive) |
| CC(C)(C)OC(=O)CC[C@@]12N=C(c3ccc(OCCCO)cc3)O[C@@H]1c1ccccc1N(Cc1ccccc1)C2=O | -2.19 | -1.44 (inactive) | -0.501 (inactive) | -0.284 (inactive) |
| C=C(COC)C(=O)CC[C@@H](OC(=O)c1ccccc1-c1ccccc1C(=O)O)c1cccc(OCCO)c1 | -1.24 | -4.82 (inactive) | 0.273 (inactive) | -0.307 (inactive) |
| O=c1n(-c2ccccc2)c(=O)n2n1CC(COc1ccccc1)=C1[C@@H](CCc3ccccc3)OB(O)C[C@@H]12 | -1.02 | -6.66 (inactive) | -0.337 (inactive) | -0.175 (inactive) |
| CC(C)(C)OC(=O)CC[C@@]12N=C(c3ccc(OCCCO)cc3)O[C@@H]1c1ccccc1CN(Cc1ccccc1)C2=O | -2.3 | -1.33 (inactive) | -0.543 (inactive) | 0.0228 (inactive) |
| NCCCCCCNC(=O)[C@@H]1C[C@@H]2C(=O)N[C@@H](Cc3ccccc3)C(=O)N2[C@@H]1c1ccc(O)cc1 | -0.18 | -1.74 (inactive) | 1 (inactive) | 0.982 (inactive) |
| C=C(CCCC)/C(=C/C[C@H](OC(=O)c1ccncc1)c1ccc(CO)o1)c1cnc2ccccc2c1 | -0.209 | -4.76 (inactive) | -0.762 (inactive) | -0.937 (inactive) |
| CCN(CC)c1ccc(N2CC=CC34O[C@@H]5C=CCOC(=O)[C@@H]5[C@H]3C(=O)N(C(C)CO)[C@@H]4C2=O)cc1 (stereo partly specified) | 0.339 | -3.29 (inactive) | 0.36 (inactive) | 0.325 (inactive) |
| C=CC[C@@]1(C(=O)NCc2ccccc2)N=C(c2ccc(OCCCO)cc2)O[C@@H]1c1ccccc1 | -2.24 | -6.13 (inactive) | -0.762 (inactive) | -0.974 (inactive) |
| O=C(O)[C@H]1C[C@H]2C(=O)NCC(=O)N2[C@H]1c1cccc(OCCO)c1 | -0.52 | -3.76 (inactive) | 0.328 (inactive) | 0.212 (inactive) |
| COc1ccc(C#Cc2ccc3c(c2)[C@]2(C(=O)N3)[C@H](c3ccc(O)cc3)N3[C@H](c4ccccc4)[C@H](c4ccccc4)OC(=O)[C@H]3[C@@H]2C(=O)N2CCN(c3ncccn3)CC2)cc1 | -2.28 | 0.562 (inactive) | 0.396 (inactive) | 0.583 (inactive) |
| COc1ccc([Si](C)(C)[C@H]2[C@H](CC(=O)N(CCO)Cc3ccccc3)O[C@@]3(C(=O)N(Cc4ccc(N5CCC5=O)cc4)c4ccccc43)[C@@H]2C)cc1 | -1.24 | -0.622 (inactive) | -0.632 (inactive) | -0.0543 (inactive) |
| C[C@@H](OCc1ccccc1)C1NC(=O)[C@@]23C(=O)N[C@@H](Cc4ccccc4)C2[C@H](C)[C@@]2(C)O[C@H]2C3/C=C/C/C=C\CNC(=O)[C@@H]2CCCN2C1=O (stereo partly specified) | -2.58 | -7.05 (inactive) | 0.0938 (inactive) | 0.427 (inactive) |
| C=C(CCCC)/C(=C/C[C@@H](OC(=O)c1ccncc1)c1ccc(OCCO)cc1)c1cnc2ccccc2c1 | -2.84 | -2.35 (inactive) | -0.191 (inactive) | -0.181 (inactive) |

| Compound | z-score [1] | z-score [2] | z-score [3] | z-score [4] |
| --- | --- | --- | --- | --- |
| COc1ccc(C(=O)Nc2cccc(CN3C(=O)[C@@]4(O[C@@H](CCO)[C@H]([Si](C)(C)c5ccc(OC)cc5)[C@H]4C)c4ccccc43)c2)cc1 | -2.7 | -2.09 (inactive) | -1.08 (inactive) | -0.215 (inactive) |
| CC1CC/C=C\[C@H]2OC34C=CCN(C(C)C)C(=O)[C@H]3N(C(CO)C(C)C)C(=O)[C@@H]4C2C(=O)O1 (stereo partly specified) | 0.639 | -4.54 (inactive) | -0.686 (inactive) | -0.549 (inactive) |
| [N-]=[N+]=NCc1ccccc1C[C@@]1(C(=O)O)N=C(c2ccc(OCCCO)cc2)O[C@@H]1c1ccccc1 | -0.455 | -5.05 (inactive) | 0.0912 (inactive) | 0.429 (inactive) |
| COC(=O)c1c2oc(c1C(=O)OC)C(=O)N[C@@H](C(C)C)Cn1nncc1C1(CCCCC1)NC(=O)N[C@H](CO)CC2 | 0.0974 | -1.72 (inactive) | -0.259 (inactive) | 0.158 (inactive) |
| CCCNC(=O)[C@@H]1c2ccccc2C(=O)N(Cc2cc(C(F)(F)F)cc(C(F)(F)F)c2)[C@H]1c1ccc(CO)cc1 | -1.64 | -1.94 (inactive) | -0.319 (inactive) | 0.0789 (inactive) |
| COC(=O)C(CC#Cc1ccc2c(c1)[C@]1(C(=O)N2)[C@H](C(=O)O)[C@H]2C(=O)O[C@H](c3ccccc3)[C@H](c3ccccc3)N2[C@@H]1c1ccc(OCCO)cc1)C(=O)OC | -2.14 | -6.34 (inactive) | -0.192 (inactive) | 0.124 (inactive) |
| COc1ccc([Si](C)(C)[C@H]2[C@H](CC(=O)N3Cc4ccccc4C[C@H]3CO)O[C@@]3(C(=O)N(Cc4cccc(N5C(=O)COc6ccccc65)c4)c4ccccc43)[C@@H]2C)cc1 | -2.22 | -1.82 (inactive) | -0.558 (inactive) | -0.221 (inactive) |
| CC(C)(C)OC(=O)CC[C@]1(C(=O)NCc2ccccc2)N=C(c2ccc(OCCCO)cc2)O[C@H]1c1ccccc1N=[N+]=[N-] | -2.16 | -0.908 (inactive) | -0.328 (inactive) | 0.252 (inactive) |
| C=CCNC(=O)[C@@H]1[C@H]2C(=O)O[C@H](c3ccccc3)[C@H](c3ccccc3)N2[C@H](c2ccc(O)cc2)[C@@]12C(=O)N(C(=O)OCCOC)c1ccc(C#Cc3ccc(OC)cc3)cc12 | -1.08 | -0.182 (inactive) | 0.148 (inactive) | 0.446 (inactive) |
| COc1ccc([Si](C)(C)[C@@H]2[C@@H](CCn3cc(CCO)nn3)O[C@]3(C(=O)N(Cc4ccc(N5C(=O)c6cccc7cccc5c67)cc4)c4ccccc43)[C@H]2C)cc1 | -2.41 | -1.56 (inactive) | -1.02 (inactive) | -0.956 (inactive) |
| CC(C)C(CO)N1C(=O)[C@@H]2[C@H]3C(=O)OCC=C[C@H]3OC23C=CCN(Cc2ccccc2)C(=O)[C@@H]13 (stereo partly specified) | -0.383 | -2.93 (inactive) | -0.228 (inactive) | -0.647 (inactive) |
| CC(C)C(=C=CC[C@H](O)c1ccc(OCCO)cc1)C[C@H](O)COCc1ccccc1 | -2.65 | -4.06 (inactive) | -0.0011 (inactive) | 0.313 (inactive) |
| CCN(CC)c1ccc(N2CC=CC34O[C@@H]5C=CCOC(=O)[C@@H]5[C@H]3C(=O)N(C(CO)C(C)C)[C@@H]4C2=O)cc1 (stereo partly specified) | -0.45 | -3.03 (inactive) | -0.623 (inactive) | 0.286 (inactive) |
| CC(C)C[C@@H]1NC(=O)[C@@]23C(=O)N[C@@H](Cc4ccccc4)C2[C@H](C)[C@@]2(C)O[C@H]2C3/C=C/C/C=C\CNC(=O)[C@H](Cc2ccccc2)NC1=O (stereo partly specified) | -1.46 | -5.15 (inactive) | 0.03 (inactive) | 0.356 (inactive) |
| Cc1ccc(N2C(=O)c3ccccc3[C@](C)(C(=O)NC3CC3)[C@@H]2c2ccc(CO)cc2)nc1 | 0.202 | -1.18 (inactive) | -0.0797 (inactive) | 0.24 (inactive) |
| C#CCN1C(C(=O)OCC)OC[C@H]1c1ccccc1 (stereo partly specified) | -1.53 | 0.387 (inactive) | -0.285 (inactive) | 0.0032 (inactive) |
| COC(=O)C(CC#Cc1ccc2c(c1)[C@]1(C(=O)N2)[C@H](c2ccccc2OCCO)N2[C@H](c3ccccc3)[C@H](c3ccccc3)OC(=O)[C@H]2[C@@H]1C(=O)N1CCCCCCC1)C(=O)OC | -2.2 | 3.62 (inactive) | 0.114 (inactive) | 0.72 (inactive) |
| COCCOC(=O)N1C(=O)[C@@]2(c3cc(C#CCNC(N)=O)ccc31)[C@H](c1ccccc1OCCO)N1[C@H](c3ccccc3)[C@H](c3ccccc3)OC(=O)[C@H]1[C@@H]2C(=O)Nc1nc2ccccc2s1 | -1.89 | 1.57 (inactive) | -0.298 (inactive) | -0.154 (inactive) |
| COCCCN1C(=O)[C@@]2(Cc3ccccc31)c1ccccc1C(=O)N(Cc1ccccc1Cl)[C@H]2c1ccc(CO)cc1 | -0.7 | -0.759 (inactive) | -0.83 (inactive) | -0.981 (inactive) |
